What was measured:
Conditions in all cases: concentration: 1 μM, replicates: in singlicate; n = 1
MAPKAPK5 = test system: MAPKAPK5
MARK1 = test system: MARK1
MARK2 = test system: MARK2
MARK3 = test system: MARK3
MARK4 = test system: MARK4
MAST1 = test system: MAST1
MEK1 = test system: T1, MEK1
T1 construct: gene MAP2K1

MEK2 = test system: T2, MEK2
T2 construct: gene MAP2K2

MEK3 = test system: T3, MEK3
T3 construct: gene MAP2K3

MEK4 = test system: T4, MEK4
T4 construct: gene MAP2K4
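Note: KINOMEscan kinase panel screen.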

SMILES | %Inh (MAPKAPK5) [%] | %Inh (MARK1) [%] | %Inh (MARK2) [%] | %Inh (MARK3) [%] | %Inh (MARK4) [%] | %Inh (MAST1) [%] | %Inh (MEK1) [%] | %Inh (MEK2) [%] | %Inh (MEK3) [%] | %Inh (MEK4) [%]
CN(C)CCNS(=O)(=O)c1ccc(-c2ccnc3[nH]ccc23)cc1 [GSK977620] | 0 | 8 | 31 | 13 | 2 | 0 | 0 | 0 | 10 | 19
Fc1cc(Cl)ccc1Nc1ccnc2cc(-c3ccc(CN4CCSCC4)o3)ccc12 [GW560106] | 0 | 5 | 0 | 0 | 21 | 34 | 53 | 35 | 0 | 3
CN(c1ccc(F)c(NC(=O)c2cccc(OC(C)(C)C#N)c2Cl)c1)c1ccc2nc(NC(=O)C3CC3)sc2n1 | 0 | 0 | 0 | 0 | 0 | 40 | 61 | 49 | 0 | 26
CN1CCN(Cc2ccc(NC(=O)Nc3ccc(N(C)c4ccnc(Nc5ccc(CS(C)(=O)=O)cc5)n4)cc3)cc2)CC1.Cl [GW827654] | 13 | 32 | 60 | 61 | 31 | 32 | 1 | 25 | 74 | 86
CC(C)NCC(Cc1ccccc1)NC(=O)c1cc(Br)c(-c2ccnc3[nH]ccc23)s1.Cl.Cl (stereo not shown) [GSK1383281] | 0 | 11 | 31 | 60 | 0 | 0 | 0 | 0 | 87 | 39
COC(=O)Nc1nc2ccc(Oc3ccc(CC(=O)Nc4cc(C(F)(F)F)ccc4F)cc3)cc2[nH]1 [GW680903] | 0 | 0 | 100 | 5 | 0 | 0 | 0 | 0 | 0 | 29
Cl.Cl.NC(CNC(=O)c1cc(Br)c(-c2ccnc3[nH]ccc23)s1)c1ccccc1 (stereo not shown) [GSK1322949] | 0 | 0 | 22 | 0 | 0 | 29 | 0 | 0 | 74 | 57
Fc1cc(Cl)ccc1Nc1ccnc2cc(-c3ccc(CN4CCOCC4)o3)ccc12 [GW560109] | 0 | 0 | 0 | 2 | 0 | 3 | 0 | 38 | 0 | 31
Cc1cccc(Nc2nc(N[C@H]3CCCC[C@H]3N)ncc2C(N)=O)c1.Cl [GSK986310] | 0 | 5 | 37 | 0 | 13 | 0 | 8 | 19 | 88 | 69
COc1cc(Nc2nccc(N3CCC(NC(=O)Nc4ccc5c(c4)OCO5)C3)n2)cc(OC)c1OC (stereo not shown) [GSK1379766] | 0 | 4 | 0 | 0 | 1 | 0 | 0 | 0 | 2 | 8
Cc1nn2c(=O)cc(N3CCO[C@H](C)C3)nc2n1Cc1cccc(Cl)c1Cl [GSK2373693] | 0 | 0 | 0 | 0 | 0 | 0 | 0 | 0 | 10 | 27
O=C(Nc1n[nH]c2cc(-c3cccs3)ccc12)C1CC1 [SB-731284] | 4 | 47 | 21 | 0 | 35 | 6 | 47 | 24 | 51 | 46
O=C(Nc1n[nH]c2nc(-c3ccccc3O)ccc12)C1CC1 [SB-711880] | 0 | 0 | 43 | 0 | 0 | 31 | 5 | 25 | 40 | 34
COc1ccc(C2=C(Nc3cccc(O)c3)C(=O)NC2=O)cc1 [SB-390766] | 0 | 46 | 0 | 0 | 19 | 0 | 0 | 0 | 0 | 0
COc1cccc(CC(=O)N2CCc3cc(-c4cn(C)c5ncnc(N)c45)ccc32)c1 [GSK2608899] | 0 | 0 | 0 | 7 | 0 | 0 | 39 | 0 | 0 | 53
Cc1ccc(Nc2ccnc(Nc3ccc(C)c(F)c3)n2)cc1O.Cl [GW582868] | 0 | 0 | 0 | 0 | 0 | 28 | 0 | 0 | 13 | 28
CNc1nccc(-c2ccc3c(N)n[nH]c3c2)n1 [GSK2206003] | 0 | 0 | 25 | 0 | 0 | 0 | 0 | 5 | 34 | 22

SMILES | %Inh (MAPKAPK5) [%] | %Inh (MARK1) [%] | %Inh (MARK2) [%] | %Inh (MARK3) [%] | %Inh (MARK4) [%] | %Inh (MAST1) [%] | %Inh (MEK1) [%] | %Inh (MEK2) [%] | %Inh (MEK3) [%] | %Inh (MEK4) [%]
Cn1cc(-c2ccc3c(c2)CCN3C(=O)Cc2cc(F)cc(C(F)(F)F)c2)c2c(N)ncnc21 [GSK2635225] | 0 | 0 | 9 | 0 | 2 | 0 | 0 | 0 | 0 | 29
c1ccc(Oc2ccc(Nc3ccnc4cc(-c5ccc(CN6CCCCC6)o5)ccc34)cc2)nc1 [GW567143] | 0 | 0 | 0 | 0 | 5 | 0 | 95.3 | 97.1 | 0 | 0
CN(C)CCOc1ccc(-c2cc(-c3ccc(Cl)c(O)c3)c(-c3ccncc3)[nH]2)cc1.Cl.Cl [SB-684387] | 29 | 0 | 14 | 14 | 0 | 52 | 0 | 35 | 5 | 10
Cc1cc(-c2ccnc(Nc3cccc(C#N)c3)n2)cc(C)c1O [GSK1440913] | 0 | 0 | 0 | 0 | 0 | 0 | 0 | 0 | 89 | 40
CCNc1nccc(-c2c(-c3ccc(F)cc3)ncn2C2CCN(C)CC2)n1 | 0 | 0 | 0 | 0 | 0 | 46 | 4 | 15 | 0 | 0
COc1cc(Nc2ccnc3cc(-c4ccncc4)ccc23)cc(OC)c1OC.Cl [GW494610] | 0 | 1 | 0 | 0 | 9 | 15 | 14 | 0 | 0 | 27
Nc1ncc(-c2cn[nH]c2)c2scc(-c3ccc4c(c3)CCN4C(=O)Cc3ccccc3)c12 [GSK2593067] | 0 | 0 | 7 | 0 | 7 | 0 | 0 | 0 | 0 | 60
Nc1cccc(-c2ccc3c(N)n[nH]c3c2)c1 [GSK2193613] | 0 | 0 | 0 | 0 | 0 | 0 | 53 | 39 | 0 | 12
COC(=O)Nc1nc2cc(Oc3ccc(NC(=O)Nc4cccc(SC)c4)cc3)ccc2[nH]1.Cl [GW697999] | 0 | 0 | 0 | 0 | 9 | 14 | 0 | 0 | 0 | 12
Cl.N#CCc1ccc(Nc2nccc(Nc3ccc(Oc4ccccc4)cc3)n2)cc1 [GW639905] | 0 | 0 | 0 | 0 | 0 | 0 | 2 | 12 | 0 | 22
NCCC(NC(=O)c1cc(Br)c(-c2ccnc3[nH]ccc23)s1)c1ccccc1.O=C(O)C(F)(F)F.O=C(O)C(F)(F)F (stereo not shown) [GSK1307810] | 0 | 7 | 26 | 0 | 11 | 15 | 0 | 0 | 93.7 | 52
Cc1ccc(O)cc1Nc1ccnc2ccc(C(C)(C)C)cc12 [GW856805] | 0 | 36 | 20 | 21 | 37 | 69 | 17 | 21 | 67 | 42
CC(C)c1nc(-c2ccc(F)c(NS(=O)(=O)c3c(F)cccc3F)c2)c(-c2ccnc(Nc3ccc(N4CCOCC4)nc3)n2)s1 [GSK1804250] | 0 | 0 | 15 | 0 | 16 | 0 | 17 | 27 | 19 | 100
Cc1cccc(Nc2nc(NCCN)ncc2C(N)=O)c1 [GSK1292139] | 44 | 0 | 39 | 7 | 0 | 0 | 0 | 9 | 94.9 | 55
CSc1ccc(NC2=C(c3ccc(Cl)cc3)C(=O)NC2=O)cc1 [SB-317658] | 0 | 3 | 0 | 28 | 21 | 23 | 3 | 6 | 0 | 0
Cc1ccccc1CC(=O)N1CCc2cc(-c3cn(C)c4ncnc(N)c34)ccc21 [GSK2603346] | 0 | 0 | 0 | 0 | 0 | 0 | 0 | 0 | 1 | 27
O=C(O)C(F)(F)F.O=c1[nH]ccc2nc(N[C@@H]3CCNC3)nc(Nc3ccc4c(c3)S(=O)(=O)CC4)c12 [GSK2181306] | 90.4 | 65 | 91.7 | 70 | 81 | 12 | 97.5 | 94.7 | 93.5 | 91

Reference: publication PMC5540273 (PLoS ONE, 2017)
